Source: PubChem BioAssay (NCATS)
“And” between values parts separate entries of the source, which are not always exact repeats. Equal values may be shown once. Records with an inconclusive call do not appear. The source made the active and inactive calls. Unless noted, the call rests on the fitted dose curve; in most records, active means well fitted curve in the direction sought with a large enough effect; inconclusive means small, poorly fitted or top-dose-only effect, or another doubt; inactive means no such curve, though single readings can be large; an effect the other way counts as inactive or inconclusive.

Legend:
[1] = Validation screen for small molecules that induce DNA re-replication in MCF 10A normal breast cells (AID 463097); further: nearly all actives have a fitted effect of over 60% in size; further: potency means the concentration at half of the fitted maximal effect
Outline: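 250 MCF 10A cells/well; compound pin-transferred; 48 hr, 37 C, 5% CO2; Hoechst 40 min; imaged 405/500-530 nm. Hits = more high-intensity nuclei.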

[2] = biological target: Ubiquitin carboxyl-terminal hydrolase 2 (Homo sapiens) (UniProt O75604); assay: qHTS Validation Assay for Inhibitors of Ubiquitin-specific Protease USP2a Using CHOP2 as the Reporter (AID 463106)
Outline: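 10nM USP2 core + cpd, 30min RT; add 25nM Ub-CHOP2/25nM substrate; 60min RT; FI 485/531nm. Buffer Tris pH 8.0, CaCl2, BME, CHAPS. Norm. to NEM = 100% inhibition; time-zero read flags fluorescent artifacts.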

[3] = biological target: DNA polymerase III PolC-type (Bacillus subtilis (strain 168)) (UniProt P13267); assay: qHTS Validation Assay for the Inhibitors of DNA Replication in Gram-Positive Bacteria (AID 485295); further: potency means the concentration at half of the fitted maximal effect
Outline: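 PicoGreen fluorescence (ex 480–485/em 535–540 nm) reports dsDNA synthesized on ssM13Gori template with dNTPs/NTPs. Enzyme: holoenzyme rebuilt from purified PolC, beta subunit, SSB and primase. Compound preincubated before substrate addition; RT throughout.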

[4] = biological target: Tumor susceptibility gene 101 protein (Homo sapiens) (UniProt Q99816); assay: qHTS Validation Assay for Iinhibitors of HIV-1 Budding by Blocking the Interaction of PTAP/TSG101 (AID 485342; calls by dose curve)
Outline: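 FP read-out: FITC-PTAP peptide, 50 nM final, binding Tsg101 binding domain, 10 uM final; 20 min r.t.; 10 mM HEPES pH 7.5, 0.15 M NaCl, 0.01% Tween 20, 3 mM EDTA, 0.1 mM TCEP.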

[5] = qHTS Validation Assay to Find Inhibitors of Chronic Active B-Cell Receptor Signaling (AID 485345; active means well fitted curve in the direction sought with a large enough effect in the main read-out, with a control signal flat, not every such curve was filed as active)
Outline: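 Read-out: ratio of filter-corrected green (IkappaBalpha fusion) to red (native) luciferase signal in doxycycline-induced TMD8 cells after 4 h at 37C. Titration spanned 46 uM–3 nM; Data were normalised to basal cells and 10 uM MG-132 wells.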

[6] = biological target: Beta-2 adrenergic receptor (Homo sapiens) (UniProt P07550); assay: qHTS validation assay of beta-arrestin-biased ligands of beta2-adrenergic receptor (AID 485366)
Outline: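 Tango cells expressing recombinant beta2-AR and beta-arrestin with tTA-driven luciferase, in DMEM with 1% FBS. Compounds were titrated up to 46 microM for 18 hr at 37 degrees C. Luminescence was read 15 min after substrate; curves were fitted and class-assigned.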

[7] = Quantitative high throughput screen for delayed death inhibitors of the malarial parasite plastid, 96 hour incubation (AID 488745); further: nearly all actives have a fitted effect of over 70% in size; further: potency means the concentration at half of the fitted maximal effect
Outline: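 Infected erythrocytes were added to compound in Albumax-supplemented RPMI 1640 at 0.1% parasitemia and 2% hematocrit (final), incubated 96 h at 37 C under 5% CO2, then luciferase reagent was added and luminescence measured.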

[8] = Quantitative high throughput screen for delayed death inhibitors of the malarial parasite plastid, 48 hour incubation (AID 488752); further: nearly all actives have a fitted effect of over 65% in size; further: potency means the concentration at half of the fitted maximal effect
Outline: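 Readout is firefly luciferase luminescence from a reporter integrated into the parasite genome, with lower signal taken as inhibited growth. Infected red cells (0.1% parasitemia, 2% hematocrit final) are cultured with compound for one 48 h cycle at 37 C.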

[9] = biological target: Thioredoxin reductase 1, cytoplasmic (Rattus norvegicus) (UniProt O89049); assay: qHTS Assay for Substrates of Mammalian Selenoprotein Thioredoxin Reductase 1 (TrxR1) (AID 488772);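 further: NADPH fluorescence in the first read after selenite addition and not the 8 min delta; series mostly up to about 57 µM; a drop in NADPH fluorescence below the no-compound background marks a TrxR1 substrate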
Outline: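 Quantitative HTS in Tris-HCl buffer at pH 7.5 with EDTA and Tween-20, using rat TrxR1, 400 uM NADPH and 400 uM selenite (final). A fall in initial NADPH fluorescence relative to background marked substrate behaviour.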

[10] = biological target: Thioredoxin reductase 1, cytoplasmic (Rattus norvegicus) (UniProt O89049); assay: qHTS Assay for Inhibitors of Mammalian Selenoprotein Thioredoxin Reductase 1 (TrxR1) (AID 488773); details: Potency: inhibition; further: nearly all actives have a fitted effect of over 40% in size; further: potency means the concentration at half of the fitted maximal effect
Outline: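 Steps: enzyme (90 nM) plus NADPH (400 uM final), 5 min at ~22 deg C; compound added, 15 min; selenite (400 uM final) added; fluorescence followed for 8 min. Concentration-response curves derived from the normalized delta values.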

[11] = biological target: Flap endonuclease 1 (Homo sapiens) (UniProt P39748); assay: qHTS Validation Assay for the Inhibitors of Human Flap endonuclease 1 (FEN1) (AID 488816); further: potency means the concentration at half of the fitted maximal effect
Outline: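 Readings taken at 0 and 15 min after starting the reaction with 50 nM (final) substrate supplied the signal. Compounds had first sat with 10 nM FEN1 reagent for 15 min at room temperature. Values come from Hill-equation concentration-response fits.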

[12] = biological target: M-phase phosphoprotein 8 (Homo sapiens) (UniProt Q99549); assay: qHTS Validation Assay for Inhibitors for MPP8 Chromodomain Interactions with Methylated Histone Tails (AID 488949); further: nearly all actives have a fitted effect of over 55% in size; further: potency means the concentration at half of the fitted maximal effect
Outline: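 AlphaScreen read-out: streptavidin donor and nickel chelate acceptor beads (final 10 ug/mL), 30 min in the dark at RT. Complex of 50 nM MPP8 and 50 nM b-H3(1-18)K9me3 peptide had been exposed to compounds for 30 min beforehand.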

[13] = biological target: Chromobox protein homolog 1 (Homo sapiens) (UniProt P83916); assay: qHTS Validation Assay for Inhibitors of HP1-beta Chromodomain Interactions with Methylated Histone Tails (AID 488953); further: nearly all actives have a fitted effect of over 50% in size; further: potency means the concentration at half of the fitted maximal effect
Outline: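 50 nM HP1-beta + 50 nM biotin-H3(1-18)K9me3, PBS pH 7.4, 0.01% Tween-20, 30 min RT; compound added, 30 min RT; AlphaScreen beads 10 ug/mL final, 30 min dark; luminescence read.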

[14] = biological target: Methanococcus maripaludis chaperonin (MmCpn) (UniProt Q6LX38); assay: High-Throughput Screening for Modulators of Cytosolic Chaperonin Activity: MmCpn Primary Screen (AID 488978);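 further: 50 nM MmCpn enzyme hydrolysing 30 µM ATP at 37 °C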
Outline: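 ADP formation read by HTRF Transcreener, 665/590 nm emission after 320 nm excitation. Enzyme: archaeal chaperonin at 50 nM final; substrate ATP 30 uM final; 10 min, 37C, after 5 min compound preincubation at RT.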

[15] = biological target: Thyrotropin receptor (Homo sapiens) (UniProt P16473); assay: qHTS Assay for Antagonists of the Thyroid Stimulating Hormone Receptor (AID 488980); further: series mostly up to about 58 µM
Outline: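 TSHR-HEK293 cells; 70 uM RO 20-1724 PDE inhibitor; compound + EC80 TSH (4 nM final); anti-cAMP cryptate antibody/cAMP-d2 in lysis buffer, 30 min RT; HTRF 665/620 nm read.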

[16] = biological target: D(1A) dopamine receptor (Homo sapiens) (UniProt P21728); assay: HTS Assay for Allosteric Agonists of the Human D1 Dopamine Receptor: Primary Screen for Potentiators (AID 488982); further: potency means the concentration at half of the fitted maximal effect
Outline: (§1)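 Calcium flux in an inducible, force-coupled HEK293 Trex D1 line (overnight at 30 C): agonist mode is the 180 s kinetic read after compound; potentiator mode is the following 180 s read after dopamine at EC20.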

[17] = Cytometry Cell-Based qHTS for Inhibitors of the mTORC1 Signaling Pathway in MEF cells (AID 2668); further: potency means the concentration at half of the fitted maximal effect
Outline: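 Read-out: phospho-rpS6 Ser235/236 immunofluorescence normalized to propidium iodide intensity, scored as % active cells against a rapamycin (7.5 nM) threshold. Cells: Tsc2-/-, p53-/- MEFs stably expressing WT Tsc2, compound-treated 24 hrs at 37 degree Celsius.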

[18] = biological target: ATP-dependent 6-phosphofructokinase (Trypanosoma brucei brucei) (UniProt O15648); assay: qHTS Validation Assay to Find Inhibitors of T. brucei phosphofructokinase (AID 485368); further: potency means the concentration at half of the fitted maximal effect
Outline: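 Activity was read as ADP production by luminescence (ADP-Glo) after 45 min at room temperature. The enzyme was 1.25nM PFK in 0.1M TEA pH 8.0 with 0.5 mM F6P, 0.1mM ATP and 5 mM MgCl2. Compounds were titrated up to 57 uM and % activity normalized to no-enzyme and full-enzyme controls.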

[19] = biological target: Transient receptor potential cation channel subfamily V member 1 (Homo sapiens) (UniProt Q8NER1); assay: HTS Assay for Compounds that Act as Enhancers of the Vanilloid Receptor 1 (AID 488979)
Outline: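 Calcium influx kinetics via Fluo-8 (480/520 nm) in TRPV1-expressing cells, 2000/well cultured overnight at 35.5C. Compound-alone read 3 min (agonist phase), followed by EC20 capsaicin challenge for 2 min (enhancer phase).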

[20] = biological target: D(1A) dopamine receptor (Homo sapiens) (UniProt P21728); assay: HTS Assay for Allosteric Agonists of the Human D1 Dopamine Receptor: Primary Screen for Agonists (AID 488981)
Outline: as §1

Measured: Potency

Chain of Chromobox protein homolog 1 (Homo sapiens) (P83916 whole entry, looked up): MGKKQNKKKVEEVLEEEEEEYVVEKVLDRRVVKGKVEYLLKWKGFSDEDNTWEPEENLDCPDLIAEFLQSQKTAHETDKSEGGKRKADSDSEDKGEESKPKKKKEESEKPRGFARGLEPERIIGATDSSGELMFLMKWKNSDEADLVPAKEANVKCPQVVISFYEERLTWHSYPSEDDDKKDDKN
Chain of M-phase phosphoprotein 8 (Homo sapiens) (Q99549 whole entry, looked up): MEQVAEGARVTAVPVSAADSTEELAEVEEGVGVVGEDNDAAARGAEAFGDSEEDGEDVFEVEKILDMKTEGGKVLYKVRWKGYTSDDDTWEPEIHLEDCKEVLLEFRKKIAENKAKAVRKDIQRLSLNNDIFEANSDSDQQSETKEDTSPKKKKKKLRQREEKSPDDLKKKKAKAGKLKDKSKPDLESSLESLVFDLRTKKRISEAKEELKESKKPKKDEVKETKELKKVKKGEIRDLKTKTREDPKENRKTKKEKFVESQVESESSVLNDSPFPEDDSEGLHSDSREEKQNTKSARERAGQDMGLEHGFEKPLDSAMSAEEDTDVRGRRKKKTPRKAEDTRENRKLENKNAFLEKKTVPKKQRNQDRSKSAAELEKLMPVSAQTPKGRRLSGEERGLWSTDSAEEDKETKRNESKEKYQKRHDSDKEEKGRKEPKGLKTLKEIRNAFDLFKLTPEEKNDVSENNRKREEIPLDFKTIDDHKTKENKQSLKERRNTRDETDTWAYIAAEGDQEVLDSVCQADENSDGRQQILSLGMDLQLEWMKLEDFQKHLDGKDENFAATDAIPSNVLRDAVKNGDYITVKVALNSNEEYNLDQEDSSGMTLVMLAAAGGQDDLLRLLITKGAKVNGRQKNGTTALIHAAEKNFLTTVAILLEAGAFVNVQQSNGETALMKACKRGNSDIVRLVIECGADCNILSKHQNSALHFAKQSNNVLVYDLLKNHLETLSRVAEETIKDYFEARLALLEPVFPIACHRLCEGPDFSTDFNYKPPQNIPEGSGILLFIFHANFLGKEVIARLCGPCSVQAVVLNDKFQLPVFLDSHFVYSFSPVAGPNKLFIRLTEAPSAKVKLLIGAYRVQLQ
Chain of ATP-dependent 6-phosphofructokinase (Trypanosoma brucei brucei) (O15648 whole entry, looked up): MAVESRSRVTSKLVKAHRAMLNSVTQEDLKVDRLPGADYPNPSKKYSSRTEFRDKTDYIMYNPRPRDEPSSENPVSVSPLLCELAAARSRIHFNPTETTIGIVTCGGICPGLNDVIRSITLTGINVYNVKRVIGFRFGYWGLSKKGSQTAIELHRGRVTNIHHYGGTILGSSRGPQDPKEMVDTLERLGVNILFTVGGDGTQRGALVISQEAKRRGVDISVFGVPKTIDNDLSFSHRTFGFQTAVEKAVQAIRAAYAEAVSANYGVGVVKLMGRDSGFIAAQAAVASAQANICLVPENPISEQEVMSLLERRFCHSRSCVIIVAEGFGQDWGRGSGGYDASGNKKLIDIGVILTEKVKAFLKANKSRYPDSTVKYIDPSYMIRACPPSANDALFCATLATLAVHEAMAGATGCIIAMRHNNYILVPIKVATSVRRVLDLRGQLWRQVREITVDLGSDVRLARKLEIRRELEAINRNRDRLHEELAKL
Chain of Methanococcus maripaludis chaperonin (MmCpn) (Q6LX38 1-543): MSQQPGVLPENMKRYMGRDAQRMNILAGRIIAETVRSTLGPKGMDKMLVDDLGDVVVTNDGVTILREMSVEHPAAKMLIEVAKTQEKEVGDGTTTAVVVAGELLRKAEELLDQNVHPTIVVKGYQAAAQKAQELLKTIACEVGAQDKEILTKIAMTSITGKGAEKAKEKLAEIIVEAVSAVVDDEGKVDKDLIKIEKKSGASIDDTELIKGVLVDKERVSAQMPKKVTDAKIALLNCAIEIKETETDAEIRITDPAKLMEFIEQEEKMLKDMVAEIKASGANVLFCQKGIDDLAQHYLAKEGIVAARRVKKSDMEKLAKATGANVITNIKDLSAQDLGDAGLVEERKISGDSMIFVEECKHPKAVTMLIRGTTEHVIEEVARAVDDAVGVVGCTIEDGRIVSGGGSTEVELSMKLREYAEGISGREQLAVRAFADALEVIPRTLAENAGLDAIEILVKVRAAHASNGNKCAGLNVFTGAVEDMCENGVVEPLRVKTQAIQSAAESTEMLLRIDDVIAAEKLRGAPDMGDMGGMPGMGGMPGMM
Chain of Transient receptor potential cation channel subfamily V member 1 (Homo sapiens) (Q8NER1 whole entry, looked up): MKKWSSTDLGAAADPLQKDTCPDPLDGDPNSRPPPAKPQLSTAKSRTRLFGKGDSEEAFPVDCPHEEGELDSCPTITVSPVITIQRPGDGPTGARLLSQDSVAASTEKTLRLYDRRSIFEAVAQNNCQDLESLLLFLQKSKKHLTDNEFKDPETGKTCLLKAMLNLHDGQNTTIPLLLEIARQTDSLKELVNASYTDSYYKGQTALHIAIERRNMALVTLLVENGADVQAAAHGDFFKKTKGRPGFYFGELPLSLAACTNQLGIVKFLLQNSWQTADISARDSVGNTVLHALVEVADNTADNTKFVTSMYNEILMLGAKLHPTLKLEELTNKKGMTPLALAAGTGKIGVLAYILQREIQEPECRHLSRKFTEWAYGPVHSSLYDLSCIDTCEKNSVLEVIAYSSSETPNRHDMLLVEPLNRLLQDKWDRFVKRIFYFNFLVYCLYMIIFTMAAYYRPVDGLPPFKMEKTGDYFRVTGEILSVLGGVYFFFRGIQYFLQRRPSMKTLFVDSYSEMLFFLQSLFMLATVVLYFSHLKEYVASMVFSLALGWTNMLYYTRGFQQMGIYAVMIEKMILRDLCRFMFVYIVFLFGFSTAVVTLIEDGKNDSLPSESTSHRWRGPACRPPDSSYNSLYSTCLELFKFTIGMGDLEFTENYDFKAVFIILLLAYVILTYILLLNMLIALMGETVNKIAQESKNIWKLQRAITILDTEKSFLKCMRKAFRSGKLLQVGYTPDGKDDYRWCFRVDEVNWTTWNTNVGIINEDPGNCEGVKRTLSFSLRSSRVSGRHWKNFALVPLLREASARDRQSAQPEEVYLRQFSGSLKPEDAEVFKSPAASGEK
Chain of Thioredoxin reductase 1, cytoplasmic (Rattus norvegicus) (O89049 whole entry, looked up): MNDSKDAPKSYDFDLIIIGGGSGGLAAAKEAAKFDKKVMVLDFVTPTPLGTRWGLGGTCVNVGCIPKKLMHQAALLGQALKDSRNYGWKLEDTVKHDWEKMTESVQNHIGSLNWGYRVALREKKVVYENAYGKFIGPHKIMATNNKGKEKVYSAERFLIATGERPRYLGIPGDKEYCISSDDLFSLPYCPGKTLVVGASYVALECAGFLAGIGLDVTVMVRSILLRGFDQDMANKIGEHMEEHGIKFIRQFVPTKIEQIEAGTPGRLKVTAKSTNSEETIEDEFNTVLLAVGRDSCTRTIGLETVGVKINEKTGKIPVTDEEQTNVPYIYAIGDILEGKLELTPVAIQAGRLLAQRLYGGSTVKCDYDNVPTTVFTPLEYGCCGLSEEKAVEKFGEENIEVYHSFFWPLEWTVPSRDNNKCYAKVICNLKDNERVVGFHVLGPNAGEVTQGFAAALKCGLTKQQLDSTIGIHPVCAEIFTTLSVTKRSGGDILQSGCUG
Chain of Flap endonuclease 1 (Homo sapiens) (P39748 whole entry, looked up): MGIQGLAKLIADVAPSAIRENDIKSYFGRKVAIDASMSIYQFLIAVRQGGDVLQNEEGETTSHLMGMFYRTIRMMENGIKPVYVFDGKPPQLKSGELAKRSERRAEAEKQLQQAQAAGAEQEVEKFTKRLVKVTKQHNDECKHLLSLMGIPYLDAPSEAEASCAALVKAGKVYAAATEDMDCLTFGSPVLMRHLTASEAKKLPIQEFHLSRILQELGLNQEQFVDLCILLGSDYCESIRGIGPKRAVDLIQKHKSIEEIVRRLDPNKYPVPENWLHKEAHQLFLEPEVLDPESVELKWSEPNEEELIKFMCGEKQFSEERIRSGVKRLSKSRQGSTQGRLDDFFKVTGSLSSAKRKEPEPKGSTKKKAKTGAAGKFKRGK
Chain of D(1A) dopamine receptor (Homo sapiens) (P21728 whole entry, looked up): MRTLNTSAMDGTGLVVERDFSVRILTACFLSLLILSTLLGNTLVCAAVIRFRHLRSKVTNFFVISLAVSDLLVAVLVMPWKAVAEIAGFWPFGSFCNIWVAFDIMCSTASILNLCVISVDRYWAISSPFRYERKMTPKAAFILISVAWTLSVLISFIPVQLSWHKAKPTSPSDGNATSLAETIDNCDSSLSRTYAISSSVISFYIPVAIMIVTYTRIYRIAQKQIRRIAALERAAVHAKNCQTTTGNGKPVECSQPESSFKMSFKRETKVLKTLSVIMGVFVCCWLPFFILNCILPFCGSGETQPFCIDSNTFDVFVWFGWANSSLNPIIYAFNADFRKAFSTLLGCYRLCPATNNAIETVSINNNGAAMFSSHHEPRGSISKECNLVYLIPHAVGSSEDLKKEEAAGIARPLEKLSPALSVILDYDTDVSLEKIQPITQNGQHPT
Chain of Thyrotropin receptor (Homo sapiens) (P16473 whole entry, looked up): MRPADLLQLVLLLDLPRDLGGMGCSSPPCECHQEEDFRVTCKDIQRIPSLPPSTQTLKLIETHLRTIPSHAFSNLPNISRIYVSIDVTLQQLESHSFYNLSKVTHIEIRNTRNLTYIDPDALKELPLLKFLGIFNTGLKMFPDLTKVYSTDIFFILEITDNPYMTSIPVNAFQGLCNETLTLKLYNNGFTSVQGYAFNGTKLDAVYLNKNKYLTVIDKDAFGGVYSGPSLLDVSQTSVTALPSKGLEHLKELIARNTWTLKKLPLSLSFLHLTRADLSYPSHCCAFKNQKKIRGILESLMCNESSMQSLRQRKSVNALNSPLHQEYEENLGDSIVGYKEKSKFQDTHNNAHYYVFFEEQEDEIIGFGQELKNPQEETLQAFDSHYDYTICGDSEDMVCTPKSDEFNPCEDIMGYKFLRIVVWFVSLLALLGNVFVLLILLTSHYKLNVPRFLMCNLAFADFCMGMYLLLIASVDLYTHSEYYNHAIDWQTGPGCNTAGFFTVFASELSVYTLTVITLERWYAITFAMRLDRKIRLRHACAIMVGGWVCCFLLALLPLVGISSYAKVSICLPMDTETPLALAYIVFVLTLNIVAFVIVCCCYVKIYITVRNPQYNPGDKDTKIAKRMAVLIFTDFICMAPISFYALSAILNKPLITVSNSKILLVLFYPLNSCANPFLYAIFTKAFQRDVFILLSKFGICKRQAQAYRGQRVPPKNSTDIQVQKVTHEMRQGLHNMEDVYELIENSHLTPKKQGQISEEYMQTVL

NC(CO)C(=O)NNCc1ccc(O)c(O)c1O (stereo unspecified)
active: [10] 4.23 µM | [12] 31.6 µM | [13] 35.5 µM
not listed: [17] | [18] | [19] | [20]
inactive: all other assays above

COc1cc2nc(N3CCN(C(=O)C4COc5ccccc5O4)CC3)nc(N)c2cc1OC (stereo unspecified)
active: [17] 11.7 µM | [7] 3.29 µM | [8] 4.15 µM
not listed: [1] | [5] | [11] | [12] | [13] | [15]
inactive: all other assays above

CN(C)CCCN1c2ccccc2CCc2ccc(Cl)cc21
active: [7] 3.29 µM | [8] 1.31 µM
not listed: [5] | [17] | [18] | [19] | [20]
inactive: all other assays above

C[C@](N)(Cc1ccc(O)c(O)c1)C(=O)O
active: [18] 9.53 µM | [10] 3.77 µM | [11] 0.844 µM | [12] 1.89 µM | [13] 1.89 µM
not listed: [15] | [16] | [17] | [20]
inactive: all other assays above

CN(C)CCC=C1c2ccccc2C=Cc2ccccc21
not listed: [5] | [7] | [8] | [12] | [15] | [17] | [19]
inactive: all other assays above

N[C@@H](Cc1c[nH]c2ccc(O)cc12)C(=O)O
not listed: [5] | [7] | [10] | [15] | [17] | [18] | [20]
inactive: all other assays above

O=C1Cc2cc(CCN3CCN(c4nsc5ccccc45)CC3)c(Cl)cc2N1
not listed: [1] | [5] | [7] | [8] | [13] | [15] | [19] | [20]
inactive: all other assays above

Fc1ccc([C@@H]2CCNC[C@H]2COc2ccc3c(c2)OCO3)cc1
inactive: [1] | [2] | [3] | [4] | [6] | [9] | [10] | [11] | [14] | [16]
active: [12] 35.5 µM

COc1cc2nc(N3CCN(C(=O)c4ccco4)CC3)nc(N)c2cc1OC
active: [1] 15.8 µM
not listed: [2] | [7] | [8] | [11] | [12] | [17] | [19] | [20]
inactive: all other assays above

CN(C)CCOC(c1ccccc1)c1ccccc1
not listed: [3] | [12] | [15] | [17] | [18] | [19] | [20]
inactive: all other assays above

COC(=O)Nc1nc2ccc(C(=O)c3cccs3)cc2[nH]1
active: [1] 0.158 µM
not listed: [5] | [7] | [8] | [11] | [15] | [17] | [18]
inactive: all other assays above

CC#C[C@]1(O)CC[C@H]2[C@@H]3CCC4=CC(=O)CCC4=C3[C@@H](c3ccc(N(C)C)cc3)C[C@@]21C
inactive: [2] | [3] | [4] | [6] | [9] | [10] | [11] | [14] | [20]
active: [13] 25.1 µM | [16] 2.31 µM

OCCN1CCN(CCCN2c3ccccc3Sc3ccc(C(F)(F)F)cc32)CC1
inactive: [2] | [3] | [4] | [6] | [9] | [10] | [11] | [14] | [15]

Clc1ccc2c(c1)C(N1CCNCC1)=Nc1ccccc1O2
inactive: [1] | [2] | [3] | [4] | [6] | [9] | [10] | [11] | [14] | [15] | [16]

CN1CCN(CCCN2c3ccccc3Sc3ccc(Cl)cc32)CC1
inactive: [2] | [3] | [4] | [6] | [9] | [10] | [11] | [14] | [20] | [16]
active: [13] 31.6 µM

O=C1c2c(O)ccc(O)c2C(=O)c2c(NCCNCCO)ccc(NCCNCCO)c21
active: [3] 1.5 µM | [7] 1.31 µM | [8] 2.08 µM | [11] 2.99 µM | [12] 2.82 µM and 6.7 µM | [13] 5.62 µM
not listed: [2] | [5] | [17] | [18]
inactive: all other assays above
